For assay [1], the target named is Rap guanine nucleotide exchange factor 3 (Homo sapiens) (UniProt O95398). The assay can be described thus: Confirmatory qHTS for antagonist of cAMP-regulated guanine nucleotide exchange factor 3 (EPAC1) (AID 1645880). Also: nearly all actives have a fitted effect of over 55% in size. Also: potency is read from the fitted curve at half-maximal effect.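 As to activity, negative = inhibition: plate controls were DMSO only for no effect and full effect of the ATA control for full effect.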 The settings on record: EPAC1 Rap1B-BODIPY-GDP exchange, fluorescence; activity, negative = inhibition: at 115 µM (top of the series). The gist of the method:
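Released BODIPY-GDP fluoresces less than Rap1-bound BODIPY-GDP; the signal is followed at 480/540 nm at 5-min intervals over 30 min, after 5 min at room temperature. Reactions contain 100 nM EPAC1, 250 nM RAP1B-BODIPY-GDP and 50 uM GDP; results are normalized to ATA and DMSO.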
In general terms: qHTS replaces the single test concentration by a dilution series.

The target is the same in assay [2]. Briefly: Confirmatory qHTS for agonist of cAMP-regulated guanine nucleotide exchange factor 3 (EPAC1) (AID 1645881). Also: nearly all actives have a fitted effect of over 75% in size. Also: potency is read from the fitted curve at half-maximal effect.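 As to activation: EPAC1 catalysed release of BODIPY-GDP from Rap1B seen as fluorescence loss; 100% = effect of cAMP agonist control.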
Assay [3] addresses Rap guanine nucleotide exchange factor 4 (Homo sapiens) (UniProt Q8WZA2). The assay can be described thus: Confirmatory qHTS for agonist of cAMP-regulated guanine nucleotide exchange factor 4 (EPAC2) (AID 1645884).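 Also: nucleotide exchange releases bodipy-GDP from Rap1 and this lowers its fluorescence; nearly all actives have a fitted effect of over 65% in size.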 Also: potency is read from the fitted curve at half-maximal effect. As to activation: % is scaled to controls: 0 for no effect and ±100 for the full control effect.
For assay [4] the target is unchanged. Briefly: Confirmatory qHTS for antagonist of cAMP-regulated guanine nucleotide exchange factor 4 (EPAC2) (AID 1645885). Also: nearly all actives have a fitted effect of over 25% in size. Also: potency is read from the fitted curve at half-maximal effect. As to activity change, negative = inhibition: % is scaled to controls: 0 for no effect and ±100 for the full control effect.
Assay [5] deals with Rap guanine nucleotide exchange factor 3 (Homo sapiens) (UniProt O95398). Briefly: Counterscreen qHTS for agonist of cAMP-regulated guanine nucleotide exchange factor 3 (EPAC1) (AID 1645889). Also: % of control where 0% means no effect; nearly all actives have a fitted effect of over 40% in size. The gist of the method:
(§1)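 Rap1B-BODIPY-GDP 250 nM + GDP 50 uM; cpds 7-pt, final 9.74 nM–152 uM (activator mode) or from 7.32 nM upwards (inhibitor mode); RT; FI 480/540 nm at 5 and 30 min, then ± cAMP, reread.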
For orientation: A counterscreen serves to expose hits that act by an unwanted route or on another target.

Assay [6] has as its target DNA polymerase eta (Homo sapiens) (UniProt Q9Y253). The assay can be described thus: qHTS for Inhibitors of Polymerase Eta: Confirmatory Assay for Cherry-picked Compounds (AID 720502). Also: potency is read from the fitted curve at half-maximal effect. The settings on record: Pol eta primer extension, TAMRA/BHQ fluorescence, 10 min. The gist of the method: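 Pol eta 10 nM; substrate 50 nM final (unlabeled primer, TAMRA reporter, BHQ-2 template); preincub. 15 min RT; reads t=0 and t=10 min at ex525/em598.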

In assay [7] the target is Rap guanine nucleotide exchange factor 3 (Homo sapiens) (UniProt O95398). Briefly: Counterscreen qHTS for antagonist of cAMP-regulated guanine nucleotide exchange factor 3 (EPAC1) (AID 1645888). Also: % of control where 0% means no effect. The gist of the method: as §1
The target in assay [8] is Tumor susceptibility gene 101 protein (Homo sapiens) (UniProt Q99816). The assay can be described thus: qHTS Assay for Iinhibitors of HIV-1 Budding by Blocking the Interaction of PTAP/TSG101: Hit Validation (AID 651600). Also: % is scaled to controls: 0 for no effect and ±100 for the full control effect; nearly all actives have a fitted effect of over 70% in size. Summed up: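 Measuring PTAP–Tsg101 interaction by FP: protein at 10 uM and fluorescent peptide at 50 nM (final), buffer 10 mM HEPES pH 7.5 with 0.15 M NaCl, 3 mM EDTA, 0.1 mM TCEP, 0.01% Tween 20; 20 min incubation, r.t.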

Results filed as inconclusive are left out. Unmarked numbers belong to inactive results. This is one part of the list. Calls of active or inactive are those of the source. Calls follow the shape of the dose curve; as a rule, active = well fitted curve in the direction sought with a large enough effect; inconclusive = small, poorly fitted or top-dose-only effect, or another doubt; inactive = no such curve, though single readings can be large; an effect the other way counts as inactive or inconclusive.

Rap guanine nucleotide exchange factor 4 (Homo sapiens), sequence (Q8WZA2 whole entry, looked up): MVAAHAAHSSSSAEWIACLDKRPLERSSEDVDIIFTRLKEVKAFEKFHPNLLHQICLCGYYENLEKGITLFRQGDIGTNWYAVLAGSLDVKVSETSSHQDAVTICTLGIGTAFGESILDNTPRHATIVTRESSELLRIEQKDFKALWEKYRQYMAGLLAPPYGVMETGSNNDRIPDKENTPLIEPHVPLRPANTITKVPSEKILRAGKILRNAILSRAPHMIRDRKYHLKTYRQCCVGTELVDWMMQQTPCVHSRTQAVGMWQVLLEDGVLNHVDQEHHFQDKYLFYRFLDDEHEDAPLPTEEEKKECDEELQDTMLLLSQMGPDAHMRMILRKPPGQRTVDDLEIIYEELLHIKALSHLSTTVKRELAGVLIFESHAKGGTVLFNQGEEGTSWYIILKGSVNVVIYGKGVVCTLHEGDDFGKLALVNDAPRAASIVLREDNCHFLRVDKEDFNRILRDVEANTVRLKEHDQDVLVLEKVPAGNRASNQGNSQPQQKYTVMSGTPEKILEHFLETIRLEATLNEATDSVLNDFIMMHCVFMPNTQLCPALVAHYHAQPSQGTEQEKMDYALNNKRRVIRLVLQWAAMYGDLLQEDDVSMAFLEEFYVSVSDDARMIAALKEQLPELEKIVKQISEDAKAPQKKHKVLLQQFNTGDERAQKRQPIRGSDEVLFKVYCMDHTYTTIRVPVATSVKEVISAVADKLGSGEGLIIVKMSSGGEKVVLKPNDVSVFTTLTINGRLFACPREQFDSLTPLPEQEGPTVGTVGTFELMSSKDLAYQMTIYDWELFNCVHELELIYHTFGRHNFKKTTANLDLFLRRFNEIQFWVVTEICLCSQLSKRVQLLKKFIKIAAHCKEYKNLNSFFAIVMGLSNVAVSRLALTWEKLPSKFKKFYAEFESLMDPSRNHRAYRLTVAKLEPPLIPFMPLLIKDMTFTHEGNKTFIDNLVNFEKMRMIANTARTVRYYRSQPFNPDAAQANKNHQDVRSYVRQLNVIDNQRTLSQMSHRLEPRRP
Rap guanine nucleotide exchange factor 3 (Homo sapiens), sequence (O95398 whole entry, looked up): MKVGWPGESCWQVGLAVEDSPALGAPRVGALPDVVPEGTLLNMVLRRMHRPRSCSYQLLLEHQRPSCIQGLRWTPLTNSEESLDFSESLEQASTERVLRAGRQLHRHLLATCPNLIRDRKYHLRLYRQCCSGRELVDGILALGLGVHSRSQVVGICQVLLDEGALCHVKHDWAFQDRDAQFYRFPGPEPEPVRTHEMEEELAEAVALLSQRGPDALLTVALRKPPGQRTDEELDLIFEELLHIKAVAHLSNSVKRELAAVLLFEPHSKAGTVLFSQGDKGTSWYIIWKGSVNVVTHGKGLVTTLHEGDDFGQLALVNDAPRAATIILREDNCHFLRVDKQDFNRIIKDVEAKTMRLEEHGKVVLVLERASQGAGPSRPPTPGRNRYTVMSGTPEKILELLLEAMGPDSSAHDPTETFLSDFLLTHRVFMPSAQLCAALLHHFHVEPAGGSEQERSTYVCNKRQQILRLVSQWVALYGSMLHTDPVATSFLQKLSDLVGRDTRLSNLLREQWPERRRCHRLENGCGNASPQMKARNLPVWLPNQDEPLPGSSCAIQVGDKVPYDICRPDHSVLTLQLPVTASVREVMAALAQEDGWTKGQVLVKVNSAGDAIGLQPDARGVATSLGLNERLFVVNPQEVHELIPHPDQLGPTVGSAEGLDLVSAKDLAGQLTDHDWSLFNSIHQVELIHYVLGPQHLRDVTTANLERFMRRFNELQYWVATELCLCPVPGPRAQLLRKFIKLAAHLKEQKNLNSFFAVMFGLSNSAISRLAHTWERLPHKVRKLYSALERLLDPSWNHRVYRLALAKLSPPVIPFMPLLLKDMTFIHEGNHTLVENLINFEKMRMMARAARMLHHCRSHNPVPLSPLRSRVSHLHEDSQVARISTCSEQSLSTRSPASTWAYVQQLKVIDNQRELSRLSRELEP
Tumor susceptibility gene 101 protein (Homo sapiens), sequence (Q99816 whole entry, looked up): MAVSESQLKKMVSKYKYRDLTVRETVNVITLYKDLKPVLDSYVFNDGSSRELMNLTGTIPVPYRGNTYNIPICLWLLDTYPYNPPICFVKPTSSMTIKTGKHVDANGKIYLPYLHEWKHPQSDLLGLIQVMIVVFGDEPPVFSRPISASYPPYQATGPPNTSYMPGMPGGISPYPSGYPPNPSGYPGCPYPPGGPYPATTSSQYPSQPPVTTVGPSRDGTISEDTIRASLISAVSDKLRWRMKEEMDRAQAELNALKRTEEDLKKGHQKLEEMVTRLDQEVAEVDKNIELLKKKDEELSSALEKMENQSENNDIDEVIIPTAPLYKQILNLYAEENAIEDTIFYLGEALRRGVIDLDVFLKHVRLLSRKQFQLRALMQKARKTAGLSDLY
DNA polymerase eta (Homo sapiens), sequence (Q9Y253 whole entry, looked up): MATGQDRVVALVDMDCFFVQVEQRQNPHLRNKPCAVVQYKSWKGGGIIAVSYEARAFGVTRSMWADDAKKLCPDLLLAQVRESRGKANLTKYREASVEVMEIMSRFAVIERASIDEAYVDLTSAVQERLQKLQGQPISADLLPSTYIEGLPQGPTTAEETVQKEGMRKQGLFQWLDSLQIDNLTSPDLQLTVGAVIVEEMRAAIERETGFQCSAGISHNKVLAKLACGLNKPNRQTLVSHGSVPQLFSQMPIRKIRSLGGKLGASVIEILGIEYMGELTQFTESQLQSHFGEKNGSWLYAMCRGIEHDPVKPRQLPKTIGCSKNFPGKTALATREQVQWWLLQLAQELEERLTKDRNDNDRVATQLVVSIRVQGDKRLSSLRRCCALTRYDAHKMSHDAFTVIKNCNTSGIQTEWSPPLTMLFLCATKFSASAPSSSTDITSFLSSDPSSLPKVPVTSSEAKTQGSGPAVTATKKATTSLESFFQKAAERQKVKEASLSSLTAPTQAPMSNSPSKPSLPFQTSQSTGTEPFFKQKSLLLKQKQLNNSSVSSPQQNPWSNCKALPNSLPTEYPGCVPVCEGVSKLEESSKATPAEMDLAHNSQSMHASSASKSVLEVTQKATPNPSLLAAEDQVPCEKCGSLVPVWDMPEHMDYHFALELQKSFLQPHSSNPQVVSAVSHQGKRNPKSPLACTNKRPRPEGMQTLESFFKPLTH

For `O=C(NCCS(=O)(=O)N1CCc2ccccc2C1)c1ccccc1`, the Potency entry in assay [1], in assay [2], in assay [3], in assay [4] and in assay [5] was “inactive” in each case.

In the case of `COc1ccc(/C=N/N=C2/C(=O)Nc3ccccc32)cc1O`, the Potency result in assay [1], in assay [2] and in assay [4] was “inactive” each time. Besides, the activation in assay [3] is 6.47% [at 17.1 µM, percent relative to cAMP agonist control]; in assay [5] it was 36.3% [at 30.8 µM].

On to `N#CCOC(=O)[C@H](Cc1c[nH]c2ccccc12)NS(=O)(=O)c1ccc(Cl)cc1`, for which the Potency was 37.9 µM (active) in assay [1] and 53.6 µM (active) in assay [4]. For the same compound, the Potency result in assay [2], in assay [3] and in assay [5] was “inactive” throughout.

With `O=C1OC(c2ccccc2)Sc2ccccc21` (stereo not drawn), the Potency result in assay [1], in assay [2] and in assay [4] was “inactive” in each case. The activation was 4.47% [at 17.1 µM, percent relative to cAMP agonist control] in assay [3] and -3.76% [at 30.8 µM] in assay [5].

On to `N#Cc1c(N2CCCCC2)nc(N)c2c(N)nc(SCC(=O)O)cc12`, for which the values for the Potency in assay [6] and in assay [1] were 19 µM (active) and 31.6 µM (active), respectively. Moreover, the Potency result in assay [2] and in assay [4] was “inactive” each time. Besides, the activation in assay [3] is 13.6% [at 17.1 µM, percent relative to cAMP agonist control]. Further, the activity change, negative = inhibition in assay [7] is 35.9% [at 30.8 µM].

On to `N#C/C(=C\c1ccccn1)c1nc2ccccc2s1`, for which the Potency result in assay [8], in assay [2], in assay [3], in assay [4] and in assay [7] was “inactive” each time. For the same compound, in assay [1], the Potency was 19 µM (active).

As for `COc1ccc2nc3ccccc3nc2c1NC(=O)c1ccc(Cl)cc1Cl`, the Potency entry in assay [8], in assay [1], in assay [4] and in assay [7] was “inactive” in each case. Moreover, the Potency in assay [2] and in assay [3] was 100 µM (active) each time.

Take `O=C1/C(=C/c2ccc(O)c(O)c2)SC(=S)N1Nc1ccccc1`: in assay [1], the Potency was 16.9 µM (active). The Potency entry in assay [2], in assay [3], in assay [4] and in assay [5] was “inactive” each time.

Take `CC(C)CCn1c(Oc2ccc(Cl)cc2)nc2c1c(=O)n(C)c(=O)n2C`: the Potency result in assay [1], in assay [2], in assay [3] and in assay [5] was “inactive” in each case. For the same compound, the Potency in assay [4] was 16.9 µM (active).

Turning to `O=S(=O)(O)c1ccc(N=NNc2ccc(Br)cc2)cc1`, the Potency result in assay [1], in assay [2], in assay [3] and in assay [5] was “inactive” throughout. The Potency in assay [4] was 26.9 µM (active).

Consider `C=CCN(CC=C)C(=O)COn1nnc2ccc(S(=O)(=O)N3CCOCC3)cc21`, for which the Potency result in assay [1], in assay [2], in assay [3], in assay [4] and in assay [5] was “inactive” throughout.

For `COc1ccc(C(CC(=O)N2CCCC2)c2ccc(F)cc2)cc1` (stereo not drawn), the Potency entry in assay [1], in assay [2] and in assay [4] was “inactive” in each case. Besides, the activation in assay [3] was 0% [at 17.1 µM, percent relative to cAMP agonist control]; in assay [5], 0.37% [at 30.8 µM].

Turning to `CC(C)CC1C(=O)N(Cc2cn(Cc3ccco3)nn2)CCS(=O)(=O)N1Cc1ccc(-c2ccc(F)cc2)cc1` (stereo not drawn), the figures for the Potency in assay [1] and in assay [4] were 84.9 µM (active) and 21.3 µM (active), respectively. The Potency result in assay [2], in assay [3] and in assay [5] was “inactive” in each case.

For the compound `COc1ccccc1CNC(=O)C1(C)CCN1Cc1ccc(OC(F)(F)F)cc1` (stereo not drawn), the Potency in assay [1] was 67.5 µM (active); in assay [4], 53.6 µM (active). The Potency entry in assay [2], in assay [3] and in assay [5] was “inactive” each time.

With `COc1cccc(CC(=NO)c2cccc(OC)c2)c1`, the Potency result in assay [1], in assay [2] and in assay [4] was “inactive” in each case. For the same compound, the activation in assay [3] is 4.78% [at 17.1 µM, percent relative to cAMP agonist control]; in assay [5] it was 2.23% [at 30.8 µM].

Values taken from PubChem BioAssay (NCATS).
